Results on 22 compounds are retold here after PubChem BioAssay.

A word on the inhibition: it is the percentage by which the read-out fell short of the control.

Structures are written as SMILES. Values without a mark were called inactive. How the calls were made is not given here.

For this assay, the target named is Pantothenate synthetase (Mycobacterium tuberculosis (strain ATCC 25618 / H37Rv)) (UniProt P9WIL5). Kind of assay: Recombinant Mtb pantothenate synthetase (PanC) inhibitors, coupled enzyme, confirmatory (AID 375).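 Further: 0% = full reaction with vehicle and 100% = no enzyme background.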 To be noted: coupled enzyme assay; at 10 µM, hits give high values.
Sequence of Pantothenate synthetase (Mycobacterium tuberculosis (strain ATCC 25618 / H37Rv)) (P9WIL5 whole entry, looked up): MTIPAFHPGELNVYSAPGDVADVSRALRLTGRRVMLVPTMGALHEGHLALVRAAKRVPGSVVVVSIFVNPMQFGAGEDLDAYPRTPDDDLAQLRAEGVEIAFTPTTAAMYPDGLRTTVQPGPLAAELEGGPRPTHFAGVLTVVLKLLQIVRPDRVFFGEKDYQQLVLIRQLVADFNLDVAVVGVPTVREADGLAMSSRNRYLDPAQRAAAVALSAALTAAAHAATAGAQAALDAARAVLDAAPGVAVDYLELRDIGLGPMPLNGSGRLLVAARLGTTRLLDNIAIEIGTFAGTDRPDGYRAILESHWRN
For `Cn1c(SC/C=C/c2ccccc2)nnc1-c1cnccn1`, the inhibition is 1%.

`Cc1cc(C)c2cc(CN(CC3CCCO3)C(=O)NC3CCCCC3)c(=O)[nH]c2c1` (configuration not stated): the inhibition was 0%.

On to `Cc1nc(C)c(C(=O)C2=C(O)C(=O)N(CCN3CCOCC3)C2c2cccnc2)s1` (configuration not stated), for which the inhibition is 13%.

With `CC(NC(=O)c1ccc(F)cc1)C(c1cccs1)N1CCN(C)CC1` (configuration not stated), the inhibition was 3%.

As for `CCOC(=O)C1CCN(C(=O)Nc2ccc(Cl)cc2Cl)CC1`, the inhibition is 0%.

Turning to `CCc1ccc(C2CC(c3cccc(OC)c3)n3nc(N)nc3N2)cc1` (configuration not stated), the inhibition was 3%.

For `CC(=O)NC(=O)NC1CSCC1OC(C)=O` (configuration not stated), the inhibition was 4%.

On to `COc1cccc(CN2CCN(C(=O)CC(C)C)CC2)c1`, for which the inhibition is 6%.

Take `CCC(=O)Nc1cc(C(=O)NCC2CCCN2CC)c(OC)cc1N(C)C` (configuration not stated): the inhibition is 0%.

For `CC(C)NCC(O)COc1ccc(CC(N)=O)cc1` (configuration not stated), the inhibition is 0%.

Consider `CCCn1c(SCC(=O)NC(C)(C)C)nnc1C(C)C`, for which the inhibition is 3%.

On to `O=C(NCCN1C(=O)C2C3C=CC(C3)C2C1=O)N1CCCCC1` (configuration not stated), for which the inhibition is 0%.

For the compound `c1ccc2c(Cn3ccnc3)c[nH]c2c1`, the inhibition was 0%.

As to `COc1ccc(-c2cc(C(F)(F)F)nc(N3CCN(c4ccc(F)cc4)CC3)n2)cc1OC`, the inhibition was 0%.

On to `CCc1cc(=O)oc2c(CN3CCN(C)CC3)c(O)c(Cl)cc12`, for which the inhibition is 5%.

In the case of `Cn1c(=N)n(CC(=O)O)c2ccccc21`, the inhibition is 9%.

Turning to `CC(=O)OCC(=O)[C@@]1(O)CC[C@H]2[C@@H]3CCC4=CC(=O)C=C[C@]4(C)[C@@]3(Cl)[C@@H](Cl)C[C@@]21C`, the inhibition was 0%.

Take `Cc1cccc(-c2nnn(CC/C(N)=N/O)n2)c1`: the inhibition was 3%.

As to `CS(=O)(=O)N1CCc2cc(S(=O)(=O)Nc3ccc4oc5c(c4c3)CCCC5)ccc21`, the inhibition is 3%.

`CCC(c1nnc(SCC(=O)Nc2ccc(C(=O)Nc3ccccc3OC)cc2)o1)N(C)C` (configuration not stated): the inhibition is 0%.

For `CCOC(=O)N1CCC(NC(=O)c2ccc(CS(=O)(=O)c3c(Cl)cccc3Cl)o2)CC1`, the inhibition was 0%.

For `O=C(O)CN1C(=O)C2(OCCCO2)c2ccccc21`, the inhibition was 0%.
